The structures appear in SMILES notation. The source made the active and inactive calls. Unless noted, how the calls were made is not given here.

These results are taken from PubChem BioAssay.

The nature of assay [1]: compounds binding Alexa647 anti-His antibody – biochemical, small-molecule microarray, 635 nm fluorescence, artefact control for SMM control protein annotation, primary screen (AID 1128).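 Further: score merges feature fluorescence with signal-to-noise for each printed compound spot.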 Conditions: higher = more signal.
Assay [2] concerns Human papillomavirus type 1a E7 protein (residues 1-88). Put plainly: HPV1a E7 small-molecule binders, primary screen, biochemical, small-molecule microarray, residues 1-88, 635 nm (AID 1129). Conditions: small-molecule microarray binding, fluorescence 635 nm; higher = more signal.
Assay [3] concerns the target Focal adhesion kinase 1 (Homo sapiens) (UniProt Q05397). Put plainly: PTK2 protein binding on printed compound slides – biochemical, small-molecule microarray, 635/667 nm fluorescence, BSA, DTT, primary screen (AID 1130).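 Further: composite of spot emission at 667 nm and signal to noise over triplicate slides.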 Conditions: 635 nm fluorescence, higher = more signal.
Assay [4] deals with Fibrinogen (Alexa647-labelled). Briefly: Alexa647-fibrinogen binding to printed small molecules – biochemical, small-molecule microarray, 635/667 nm fluorescence, artefact control for SMM control-protein annotation, profiling panel (AID 1131).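 Further: z-score merges 667 nm fluorescence with per-spot signal-to-noise over triplicate slides.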 Conditions: fibrinogen-A647 binding fluorescence, higher = more signal.
Assay [5] concerns the target Follistatin (Homo sapiens) (UniProt P19883). Put plainly: FST protein binding to printed compounds – biochemical, small-molecule microarray, 635/667 nm fluorescence, primary screen (AID 1132). Conditions: 635 nm fluorescence, higher = more signal.
The target in assay [6] is Fibroblast growth factor 2 (Homo sapiens) (UniProt P09038). Briefly: basic fibroblast growth factor binding to printed compounds – biochemical, small-molecule microarray, 635/667 nm fluorescence, primary screen (AID 1133). Conditions: FGF2, fluorescence 635/667, higher = more signal.
Fibroblast growth factor 2 (Homo sapiens), sequence (P09038 whole entry, looked up): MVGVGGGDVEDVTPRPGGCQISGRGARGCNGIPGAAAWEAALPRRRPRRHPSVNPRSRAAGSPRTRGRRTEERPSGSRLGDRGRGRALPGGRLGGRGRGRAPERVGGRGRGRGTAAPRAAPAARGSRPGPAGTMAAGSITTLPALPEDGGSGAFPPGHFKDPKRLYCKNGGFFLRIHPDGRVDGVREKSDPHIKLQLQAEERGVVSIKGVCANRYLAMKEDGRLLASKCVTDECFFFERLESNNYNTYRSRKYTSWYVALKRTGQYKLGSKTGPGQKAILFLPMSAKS
Assay [7] is described as follows: JC-1 mitochondrial potential readout, lung cancer cells – cell-based, A549, JC-1 fluorescence, basal, 24 h, 100 nL, profiling panel (AID 1138).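 Further: A549 lung adenocarcinoma cells under basal conditions with no added stimulus; test concentration not given here.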 Conditions: higher = more signal.
The subject of assay [8] is Lefty1. Briefly: Lefty1 protein binding to printed compounds – biochemical, small-molecule microarray, 635/667 nm fluorescence, primary screen (AID 1139). Conditions: fluorescence 635/667, higher = more signal.
Assay [9] relates to wheat germ agglutinin (Triticum aestivum), Alexa647-labelled. Put plainly: Alexa647-WGA lectin binding to printed small molecules – biochemical, small-molecule microarray, 635/667 nm fluorescence, artefact control for SMM control-protein annotation, profiling panel (AID 1140).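 Further: score merges 667 nm feature emission with signal to noise over triplicate slides.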 Conditions: WGA-A647 binding, 635 nm fluorescence, higher = more signal.
Assay [10] addresses Luciferin 4-monooxygenase (Photinus pyralis) (UniProt P08659). Put plainly: inhibition of purified Photinus pyralis luciferase – biochemical, luminescence, purified enzyme, 2006 set, primary screen (AID 1141).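 Further: cell-free assay with purified firefly luciferase at 100 ng per well in PBS; test concentration not given here.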 Conditions: purified firefly luciferase, SteadyGlo luminescence, 30 min; higher = more signal, called active from +8 up or from −8 down.
Assay [11] relates to Wnt5a (protein binding on small-molecule microarray). Briefly: small molecules binding Wnt5a protein – biophysical, small-molecule microarray, 635/667 nm fluorescence, primary screen (AID 1142).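 Further: fluorescence read at 667 nm with signal to noise per printed feature.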 Conditions: 635 nm fluorescence, higher = more signal.
Assay [12] in a line: ATP-based viability of Huh7 replicon cells – cell-based, CellTiter-Glo luminescence, basal, 48 h, cytotoxicity control for HCV replication inhibitor project, primary screen (AID 1143).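 Further: Huh7 hepatoma cells carrying a hepatitis C replication reporter with no stimulus; test concentration not given here.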 Conditions: higher = more signal, called active from +8 up or from −8 down.
Assay [13] is described as follows: Pseudomonas biofilm growth suppression – PAO1 strain, BacTiter-Glo luminescence, LB-PBS, primary screen (AID 1144). Conditions: P. aeruginosa PAO1 biofilm, 12 h, higher = more signal.
Assay [14] can be described thus: basal CRE-LacZ reporter activity in PC12 – cell-based, unstimulated, primary screen (AID 1145). Conditions: no forskolin, luminescence, 4.5 h, higher = more signal, called active from +8 up or from −8 down.
The nature of assay [15]: forskolin-driven CRE-LacZ activity in PC12 – cell-based, CRE-LacZ reporter, forskolin-stimulated, primary screen (AID 1146).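 Further: PC12 cells with 6xCRE LacZ reporter stimulated by forskolin 10 µM; beta-galactosidase reporter signal reflecting CREB driven transcription.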 Conditions: luminescence, 4.5 h, higher = more signal, called active from +8 up or from −8 down.
In assay [16] the target is Streptavidin (Streptomyces avidinii) (UniProt P22629). Briefly: compounds binding control protein streptavidin – biophysical, small-molecule microarray, 635/667 nm fluorescence, artefact control for SMM compound annotation, primary screen (AID 1147).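 Further: signal reflects streptavidin binding to arrayed compounds as a control protein.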 Conditions: higher = more signal.
Streptavidin (Streptomyces avidinii), sequence (P22629 whole entry, looked up): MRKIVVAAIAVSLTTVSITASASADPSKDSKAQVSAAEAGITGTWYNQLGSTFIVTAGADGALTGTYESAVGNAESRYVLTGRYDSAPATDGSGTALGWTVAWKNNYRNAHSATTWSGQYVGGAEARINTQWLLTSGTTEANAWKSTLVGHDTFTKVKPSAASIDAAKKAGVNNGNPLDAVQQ
Assay [17] can be described thus: probe aInhba binding on compound microarray – biochemical, small-molecule microarray, 635/667 nm fluorescence, primary screen (AID 1148).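 Further: score merges 667nm spot fluorescence with signal-to-noise for antibody binding to printed compounds.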 Conditions: higher = more signal.
Assay [18] has as its target Torsin-1A (Homo sapiens) (UniProt O14656). Briefly: TOR1A wild-type binding on microarray – cell lysate, small-molecule microarray, lysate, 635/667 nm, primary screen (AID 1149). Conditions: COS7 hTOR1A-WT lysate, 635 nm fluorescence, higher = more signal.
Assay [19] shares this target. Put plainly: torsin A mutant lysate binding on microarrays – cell lysate, small-molecule microarray, COS7 lysate, 635/667 nm fluorescence, primary screen (AID 1150).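 Further: score pools 667 nm emission and signal to noise measuring lysate protein binding.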 Conditions: COS7 hTOR1A mutant lysate, 635 nm fluorescence, higher = more signal.
Assay [20] concerns Sonic hedgehog protein (Shh). Put plainly: Sonic hedgehog microarray binding compounds – biochemical, small-molecule microarray, 635/667 nm fluorescence, primary screen (AID 1151).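 Further: Shh protein binding to compounds spotted on small-molecule microarray slides; score combines spot fluorescence intensity with signal-to-noise across triplicate slides.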 Conditions: 635 nm fluorescence, higher = more signal.

Focal adhesion kinase 1 (Homo sapiens), sequence (Q05397 whole entry, looked up): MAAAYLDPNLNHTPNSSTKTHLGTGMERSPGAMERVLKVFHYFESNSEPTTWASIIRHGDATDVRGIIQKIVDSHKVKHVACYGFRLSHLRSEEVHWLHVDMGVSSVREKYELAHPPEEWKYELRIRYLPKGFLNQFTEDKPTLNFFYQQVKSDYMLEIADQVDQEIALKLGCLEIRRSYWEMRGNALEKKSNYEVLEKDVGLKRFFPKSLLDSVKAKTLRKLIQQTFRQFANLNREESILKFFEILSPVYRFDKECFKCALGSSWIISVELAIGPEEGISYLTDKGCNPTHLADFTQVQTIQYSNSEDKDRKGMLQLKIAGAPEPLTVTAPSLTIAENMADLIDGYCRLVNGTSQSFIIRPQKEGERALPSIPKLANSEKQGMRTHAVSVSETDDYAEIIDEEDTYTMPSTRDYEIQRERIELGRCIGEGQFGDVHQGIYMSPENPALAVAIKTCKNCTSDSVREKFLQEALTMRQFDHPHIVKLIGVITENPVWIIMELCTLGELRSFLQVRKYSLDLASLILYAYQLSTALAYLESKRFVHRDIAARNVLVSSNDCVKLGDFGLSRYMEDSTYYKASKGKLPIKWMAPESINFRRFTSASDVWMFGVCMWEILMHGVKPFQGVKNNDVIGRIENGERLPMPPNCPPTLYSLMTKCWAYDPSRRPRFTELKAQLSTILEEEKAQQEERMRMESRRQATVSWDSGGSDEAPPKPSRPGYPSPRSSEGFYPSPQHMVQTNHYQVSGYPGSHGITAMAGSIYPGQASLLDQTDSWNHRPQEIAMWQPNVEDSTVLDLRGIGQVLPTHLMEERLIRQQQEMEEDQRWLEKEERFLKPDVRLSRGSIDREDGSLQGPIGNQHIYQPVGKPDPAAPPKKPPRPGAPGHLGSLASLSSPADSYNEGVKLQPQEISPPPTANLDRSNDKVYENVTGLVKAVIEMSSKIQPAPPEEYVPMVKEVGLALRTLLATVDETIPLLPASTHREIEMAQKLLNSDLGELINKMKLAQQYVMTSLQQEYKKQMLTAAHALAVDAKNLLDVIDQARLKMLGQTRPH
Luciferin 4-monooxygenase (Photinus pyralis), sequence (P08659 whole entry, looked up): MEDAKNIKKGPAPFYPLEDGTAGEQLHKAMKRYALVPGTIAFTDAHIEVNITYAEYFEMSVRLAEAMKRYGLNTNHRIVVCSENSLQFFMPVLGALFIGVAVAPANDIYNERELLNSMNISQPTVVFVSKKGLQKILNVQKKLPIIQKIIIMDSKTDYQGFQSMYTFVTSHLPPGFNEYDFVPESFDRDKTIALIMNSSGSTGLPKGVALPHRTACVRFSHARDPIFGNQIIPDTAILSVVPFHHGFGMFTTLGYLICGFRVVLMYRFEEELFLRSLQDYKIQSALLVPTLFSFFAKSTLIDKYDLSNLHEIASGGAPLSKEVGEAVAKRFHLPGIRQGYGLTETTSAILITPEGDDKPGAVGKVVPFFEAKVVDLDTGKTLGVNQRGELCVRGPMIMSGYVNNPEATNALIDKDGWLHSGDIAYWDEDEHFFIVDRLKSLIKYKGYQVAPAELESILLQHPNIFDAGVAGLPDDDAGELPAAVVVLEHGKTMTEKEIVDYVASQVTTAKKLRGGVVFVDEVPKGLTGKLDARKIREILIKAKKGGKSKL
Follistatin (Homo sapiens), sequence (P19883 whole entry, looked up): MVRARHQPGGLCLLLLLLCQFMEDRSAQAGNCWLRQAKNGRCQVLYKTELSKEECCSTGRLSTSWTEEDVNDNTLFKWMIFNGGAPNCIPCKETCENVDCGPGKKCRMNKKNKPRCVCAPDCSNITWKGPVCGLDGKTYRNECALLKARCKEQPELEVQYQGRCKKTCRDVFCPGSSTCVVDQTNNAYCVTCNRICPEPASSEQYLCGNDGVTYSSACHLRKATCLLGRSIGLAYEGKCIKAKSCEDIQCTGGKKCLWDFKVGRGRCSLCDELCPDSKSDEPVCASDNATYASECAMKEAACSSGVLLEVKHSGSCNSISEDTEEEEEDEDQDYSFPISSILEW
Torsin-1A (Homo sapiens), sequence (O14656 whole entry, looked up): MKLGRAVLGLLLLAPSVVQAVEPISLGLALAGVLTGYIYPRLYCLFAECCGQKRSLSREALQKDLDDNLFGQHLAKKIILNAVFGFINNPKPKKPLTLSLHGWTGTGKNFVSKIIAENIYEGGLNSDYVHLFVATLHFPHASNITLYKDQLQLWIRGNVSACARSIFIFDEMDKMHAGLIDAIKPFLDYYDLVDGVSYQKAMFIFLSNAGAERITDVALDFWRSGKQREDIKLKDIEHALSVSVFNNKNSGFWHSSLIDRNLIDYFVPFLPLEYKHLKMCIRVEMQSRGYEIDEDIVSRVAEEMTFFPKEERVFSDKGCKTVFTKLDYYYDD

Turning to `O=C(NCc1ccc(F)cc1)[C@H]1C[C@H]2C(=O)N[C@@H](Cc3ccccc3)C(=O)N2[C@H]1c1ccc(O)cc1`, the composite z-score in [1] is 1.53; in assay [2] it was 0.526; in [3], 0.063; in assay [4], -0.102; in assay [5], 1.38; in assay [6], 1.59. Further, the composite z-score was -0.169 in [8]; -0.262 in assay [9]; -0.0011 in assay [11]; -0.507 in assay [16]; -0.206 in [17]; 1.08 in assay [18]. Also, the composite z-score in assay [19] was determined as 1.37; in [20], 1.1. Moreover, the z-score was 0.574 in [7]; -0.568 (inactive) in assay [10]; -0.411 (inactive) in [12]; 0.506 (inactive) in assay [13]; -0.801 (inactive) in assay [14]; -0.887 (inactive) in assay [15].
As to `C=C(COC)/C(=C/C[C@@H](OC(C)=O)c1ccc(OCCO)cc1)c1cc(C(=O)OC)ccc1OC`, the composite z-score was 0.531 in assay [1]; 1.21 in assay [2]; 0.481 in assay [3]; -0.367 in assay [4]; 1.25 in assay [5]; 1.5 in assay [6]. Further, the composite z-score is 1.19 in [8]; 0.195 in assay [9]; 0.969 in assay [11]; -0.0154 in [16]; 0.0154 in assay [17]; 0.518 in assay [18]. The composite z-score in [19] came out at 0.672; in assay [20] it was 1.57. For the same molecule, the z-score was 0.371 in assay [7]; -0.371 (inactive) in [10]; -0.21 (inactive) in [12]; -0.201 (inactive) in [13]; 1.82 (inactive) in assay [14]; 1.96 (inactive) in assay [15].
Turning to `CCCCC(O)C1C=CC2C(=O)N(c3ccccc3)C(=O)C2N1Nc1ccccc1F` (stereo not given), the composite z-score was 1.35 in assay [1]; 1.11 in [2]; 0.527 in [3]; 0.924 in [4]; 0.347 in assay [5]; -0.563 in assay [6]. Moreover, the composite z-score in assay [8] is -0.0785; in assay [9] it was 1.2; in [11], 0.182; in [16], 2.09; in assay [17] it was 0.297; in [18], 0.31. Further, the composite z-score in assay [19] was 0.129; in assay [20], -0.0688. The z-score in assay [7] was 0.354; in assay [10], 0.247 (inactive); in [12] it was 0.615 (inactive); in assay [13], -0.571 (inactive); in assay [14], -0.143 (inactive); in assay [15], 0.569 (inactive).
Turning to `COc1ccc(C(O)C2C=CC3C(=O)N(C)C(=O)C3N2N2CCCCC2)c2ccccc12` (stereo not given), the composite z-score in [1] is 1.4; in assay [2] it was 1.26; in assay [3], 0.921; in assay [4], 1; in [5], 0.829; in [6], -0.372. Moreover, the composite z-score in assay [8] was determined as 0.174; in assay [9], 1.27; in [11], 0.533; in assay [16], 1.25; in assay [17], 0.111; in [18], 0.466. The composite z-score in assay [19] is 0.66; in [20], -0.474. Further, the z-score in assay [7] is -0.364; in assay [10], -0.129 (inactive); in assay [12], 0.221 (inactive); in assay [13], 0.28 (inactive); in assay [14], 1.39 (inactive); in assay [15], 0.426 (inactive).
For `CC(C)(C)OC(=O)CC[C@]1(C(=O)NCC(O)CO)COC(c2ccc(OCCCO)cc2)=N1` (stereo not given in full), the composite z-score in assay [1] was 1.97; in [2], 1.22; in assay [3] it was 0.472; in assay [4], 0.936; in [5], -0.255; in assay [6] it was -0.473. For the same molecule, the composite z-score in assay [8] was -0.35; in [9] it was 0.879; in assay [11], -0.05; in assay [16], 0.873; in assay [17], -0.003; in assay [18] it was 0.746. For the same molecule, the figures for the composite z-score in assay [19] and in assay [20] were 2.65 and -1.31, respectively. For the same molecule, the z-score in [7] is -0.328; in assay [10], 0.438 (inactive); in [12], -0.0229 (inactive); in assay [13], -0.904 (inactive); in assay [14], -0.412 (inactive); in [15], -0.0431 (inactive).
